In PubChem BioAssay (NCI):
This is part of a sample that, as a whole, favours compounds with a hit. Of some 79,000 tested, about 15% had one in any assay. Active and inactive are the calls of the source. No stated cut-off is given here; in the data, active means growth inhibition above about 70%; inactive means the rest.

Columns and labels:
[1] = NCI Yeast Anticancer Drug Screen. Data for the rad50 strain (AID 155);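 further: 0% = growth of vehicle-only cultures of the same strain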; conditions: S. cerevisiae rad50 strain growth inhibition; at 50.0 µM; stronger effect = higher value
Procedure, shortened: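 Genetically altered yeast (DNA repair pathway); compound treatment; growth inhibition vs vehicle ctrl.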

[2] = NCI Yeast Anticancer Drug Screen. Data for the mec2-1 strain (AID 157); conditions: S. cerevisiae mec2-1 strain, at 50.0 µM, stronger effect = higher value
Procedure, shortened: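 Each compound was tested on mec2-1 yeast, a strain altered in DNA damage repair or cell cycle control. Growth inhibition is reported relative to vehicle.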

[3] = NCI Yeast Anticancer Drug Screen. Data for the sgs1 mgt1 strain (AID 161);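 further: 0% = growth of cultures given vehicle only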; conditions: S. cerevisiae sgs1 mgt1 strain, at 50.0 µM, stronger effect = higher value
Procedure, shortened: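 Test agents were incubated with a DNA-repair-mutant yeast strain. Growth was then read and compared against vehicle-treated controls.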

[4] = NCI Yeast Anticancer Drug Screen. Data for the cln2 rad14 strain (AID 165);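 further: 0% = growth equal to vehicle treated cultures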; conditions: S. cerevisiae cln2 rad14 strain, at 50.0 µM, stronger effect = higher value
Procedure, shortened: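 Test compounds were added to cln2 rad14 yeast cultures; inhibition of growth was then determined by comparison with vehicle treatment.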

[5] = NCI Yeast Anticancer Drug Screen. Data for the bub3 strain (AID 167); conditions: S. cerevisiae bub3 mutant strain, at 50.0 µM, stronger effect = higher value
Procedure, shortened: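 Yeast carrying a defined mutation is treated with each compound, and growth is compared with that of vehicle-exposed cells to give inhibition.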

[6] = NCI Yeast Anticancer Drug Screen. Data for the mlh1 rad18 strain (AID 175); conditions: S. cerevisiae mlh1 rad18 strain growth inhibition; at 50.0 µM; stronger effect = higher value
Procedure, shortened: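 Inhibition values reflect reduced growth of mutant yeast versus vehicle-treated controls following compound exposure; the mutations affect DNA damage repair.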

Measured: growth inhibition

CS(=O)(=O)C(CCC(=O)c1cccs1)C(=O)c1ccccc1 (stereo not drawn)
inactive: [1] -2.95% | [2] 3.25% | [3] -6.65% | [4] 1.85% | [5] 0.2% | [6] 14.4%

CC(C)(C)CC(C)(C)c1ccc(OCCOc2ccccc2NS(=O)(=O)c2ccc(N)cc2)cc1
inactive: [1] 47.5% | [2] -0.35% | [3] 33.6% | [4] 1.1% | [5] 10.1% | [6] 23.6%

c1ccc2c(c1)NC1(CCCCC1)S2
inactive: [1] 5.35% | [2] -13.1% | [3] 39.5% | [4] 11.6% | [5] 5% | [6] 11.9%

C(=Nc1ccc2c(c1)Cc1ccccc1-2)c1ccc2c(c1)OCO2
inactive: [1] 8.75% | [2] -10.1% | [3] 9.75% | [4] -2.1% | [5] 3.05% | [6] 15.4%

COc1cc(C(=O)Nc2cccc(Cl)c2Cl)cc(OC)c1OC
inactive: [1] -7.45% | [2] -13.6% | [3] 12% | [4] 21.2% | [5] 18% | [6] 10.9%

O=C(O)/C=C/c1ccc(C(NC(=O)N2C(=O)C=CC2=O)NC(=O)N2C(=O)C=CC2=O)cc1
inactive: [1] 37.8% | [2] 15.8% | [3] 42.3% | [4] 15.7% | [5] 13.3% | [6] 19%

Cc1cc(Nc2ccc(O)cc2)nc(Nc2ccc(O)cc2)n1
inactive: [1] -8.25% | [2] -18.4% | [3] -35.3% | [4] -34% | [5] 10.9% | [6] -2.3%

O=C(NC1CCCCC1)C1C(=O)C(=O)N(C2CCCCC2)C1=O (stereo not drawn)
inactive: [1] -14.5% | [2] -1.35% | [3] -13.9% | [4] -8.65% | [5] -5.8% | [6] -28.2%

CCN(CC)Cc1cc(-n2cnc3c(=S)nc[nH]c32)ccc1O
inactive: [1] -3.15% | [2] -12.4% | [3] -8.8% | [4] 3.45% | [5] -5.65% | [6] -3.2%

O=C(O)O.O=C(O)O.O=C(O)O.[Co]
inactive: [1] -9.35% | [2] 38.3% | [3] -2.75% | [4] -11.6% | [5] 8.65% | [6] -5.05%

COC(=O)C1=C(NC(=O)Nc2ccc([N+](=O)[O-])cc2)OC(C)(C)C1c1ccc(Cl)cc1 (stereo not drawn)
inactive: [1] 23.6% | [2] 9.15% | [3] 6.45% | [4] -6.1% | [5] 1.1% | [6] 29.6%

CCCCCCCCCCCCCCCCCC(=O)OCCCC
inactive: [1] 6.35% | [2] -9.9% | [3] -20.1% | [4] -20.4% | [5] 0.2% | [6] -22%

OCCc1ccccc1CCO
inactive: [1] -29.6% | [2] -17.8% | [3] -13.2% | [4] -16.9% | [5] -5.4% | [6] 8.5%

Cc1ncc(CO)c(/C=N/NC(N)=S)c1O
inactive: [1] 3.3% | [2] -13.9% | [3] 3.7% | [4] -34.9% | [5] 0.05% | [6] 13.6%

CC1(O)c2ccccc2-c2nc3ccccc3nc21 (stereo not drawn)
inactive: [1] 15.1% | [2] 14.4% | [3] -16.4% | [4] -11.8% | [5] -0.35% | [6] -15.4%

ClCCCCC(Cl)(Cl)Cl
inactive: [1] 27.9% | [2] 27.6% | [3] 10.4% | [4] -16.3% | [5] 21.9% | [6] 23.3%

O=C(OCc1ccccc1CN1CCOCC1)c1ccccc1
inactive: [1] 2.55% | [2] 16.4% | [3] 9.5% | [4] -11.9% | [5] -15.8% | [6] 8.3%

CCCCC(CC)CN(CC(CC)CCCC)C1C=CCCC1 (stereo not drawn)
inactive: [1] 3.6% | [2] -10.3% | [3] 7.9% | [4] -36.8% | [5] 6.5% | [6] 2.7%

CSc1nc(NC2OC(CO)C(O)C(O)C2O)c(I)c(=O)n1C (stereo not drawn)
inactive: [1] 3.15% | [2] 1.85% | [3] -5.3% | [4] -6.25% | [5] -1.75% | [6] 27.7%

CN(C)C(=O)CC(O)c1ccccc1 (stereo not drawn)
inactive: [1] 13.9% | [2] -9.95% | [3] 1.6% | [4] -30.2% | [5] -2.55% | [6] 4.75%

Cc1onc(-c2ccccc2Cl)c1-c1nc2ccccc2c(=O)o1
active: [1] 94.1% | [2] 97% | [3] 98.5% | [4] 93.2% | [5] 96.8% | [6] 93.5%

CC/C=C(\C)C1(CC)C(=O)NC(=O)N=C1N (stereo not drawn)
inactive: [1] -1.35% | [2] 3.55% | [3] 5.9% | [4] 4.55% | [5] -2% | [6] -11.9%

Cc1ccc(O)cc1C(=O)O
inactive: [1] -32% | [2] -14.7% | [3] -0.95% | [4] 8.05% | [5] -3.75% | [6] 5.4%

O=C(O)CCS.[Cu+2]
inactive: [1] -11.8% | [2] -25.3% | [3] -9.05% | [4] -10.7% | [5] -29.9% | [6] -14.8%

S=C=NC12CC3CC(CC(C3)C1)C2
inactive: [1] -2% | [2] 0.6% | [3] 0.65% | [4] 15.1% | [5] -4.05% | [6] -15.5%

O=C1Nc2n[nH]c(=S)n2NC12c1ccccc1-c1ccccc12
inactive: [1] -45.8% | [2] -14.2% | [3] -28.1% | [4] -19.9% | [5] -21.7% | [6] -63.2%

COC(=O)C(NC(=O)C(C)N1C(=O)CCC(NS(=O)(=O)c2ccc(C)cc2)C1=O)C(C)C (stereo not drawn)
inactive: [1] 30.1% | [2] 8% | [3] 9.4% | [4] 1.05% | [5] 3.55% | [6] 15.8%

Cc1cc(=O)n(C)c2ccc(N)cc12
inactive: [1] -3.85% | [2] 3.75% | [3] -4% | [4] -14.8% | [5] 10.5% | [6] 1.85%

Cc1ccc2ccc(=O)oc2c1
inactive: [1] 7.9% | [2] 1.05% | [3] 2.85% | [4] 7.45% | [5] 13.8% | [6] 6.85%

CN(C)c1ccc(/C=N/NC(=O)c2ccccc2NC(=O)C2CC2)cc1
inactive: [1] -11.4% | [2] 1.4% | [3] 27% | [4] -18.8% | [5] 24.8% | [6] 26.6%

COC(=O)/C=C(\C)CC/C=C(\C)CCC1OC1(C)C (stereo not drawn)
active: [3] 84.7% | [5] 77.5% | [6] 81.1%
inactive: [1] 11.9% | [2] 44.1% | [4] 57.3%

CN(C)c1ccc(C(=O)O)cc1
inactive: [1] -0.75% | [2] 11.3% | [3] -20.4% | [4] -28.8% | [5] -17.6% | [6] -16.3%

Clc1ccc(C2N3CCCCC3[C@@H]3c4[nH]c5ccccc5c4CCN23)cc1 (stereo partly drawn)
inactive: [1] -11.7% | [2] -10.8% | [3] -4.7% | [4] -4.65% | [5] 0.3% | [6] -8.5%

COc1cccc2c1[C@@]1(C)C3C(=O)OC(C)(c4ccccc43)[C@@]1(C)C2=O (stereo partly drawn)
inactive: [1] 39.4% | [2] 20.7% | [3] -7.45% | [4] 23.1% | [5] -4.1% | [6] 9.35%

COC(=O)c1cc(C(=O)OC)c2c3[nH]cnc3ncn2c1=O
inactive: [1] 24.4% | [2] 9.85% | [3] 15.9% | [4] 18.6% | [5] 3.65% | [6] 21.4%

COC(=O)c1nc(=S)[nH]c(C(=O)OC)c1C(=O)c1ccccc1O
inactive: [1] 21.9% | [2] 11.9% | [3] 14.1% | [4] 3.4% | [5] 29.1% | [6] 30%

COC(=O)C1CCC(=O)N1Cc1csc(-c2ccccc2)n1 (stereo not drawn)
inactive: [1] -12.1% | [2] -6.95% | [3] -6.8% | [4] -24.7% | [5] -14.8% | [6] -11.8%

Cc1ccccc1N1C(=O)[N+]2(CCCCC2)N=C1[O-]
inactive: [1] -11.1% | [2] 2.2% | [3] -13.3% | [4] -42.5% | [5] -3.9% | [6] -12.6%
